Values without a mark were called inactive. Activity calls are given as the source filed them.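 The calls were made as follows: active = compounds whose dose series gives a full or clear partial fitted curve of increased nuclear translocation; inconclusive = weak partial curve or effect only at the top dose; inactive = no dose-dependent translocation response.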 Bounds are passed on as bounds.
Potency is read from the fitted curve at half-maximal effect.

Sequence of Glucocorticoid receptor (Homo sapiens) (P04150 whole entry, looked up): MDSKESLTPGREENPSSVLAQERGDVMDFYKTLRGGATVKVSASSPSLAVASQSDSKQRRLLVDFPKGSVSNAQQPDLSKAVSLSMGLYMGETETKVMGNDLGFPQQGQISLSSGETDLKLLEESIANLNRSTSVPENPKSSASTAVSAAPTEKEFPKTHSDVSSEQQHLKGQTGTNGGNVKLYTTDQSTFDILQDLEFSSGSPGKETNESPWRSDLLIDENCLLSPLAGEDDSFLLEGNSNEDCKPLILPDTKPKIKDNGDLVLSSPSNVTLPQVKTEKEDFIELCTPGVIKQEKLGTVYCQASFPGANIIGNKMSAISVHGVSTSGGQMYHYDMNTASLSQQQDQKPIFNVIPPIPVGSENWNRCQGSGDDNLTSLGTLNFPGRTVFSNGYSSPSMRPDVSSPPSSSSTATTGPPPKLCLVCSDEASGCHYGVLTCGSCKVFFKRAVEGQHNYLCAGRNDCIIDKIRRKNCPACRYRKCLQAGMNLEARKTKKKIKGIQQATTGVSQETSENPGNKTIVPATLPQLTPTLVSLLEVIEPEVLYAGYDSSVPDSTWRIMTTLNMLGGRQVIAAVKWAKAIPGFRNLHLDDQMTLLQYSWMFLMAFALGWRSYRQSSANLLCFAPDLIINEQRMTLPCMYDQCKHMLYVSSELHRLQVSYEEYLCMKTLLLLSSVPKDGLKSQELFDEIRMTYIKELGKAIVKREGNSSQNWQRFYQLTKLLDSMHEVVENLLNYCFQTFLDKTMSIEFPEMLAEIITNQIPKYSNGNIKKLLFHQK

The assay concerns the target Glucocorticoid receptor (Homo sapiens) (UniProt P04150). In words: GR-GFP Redistribution (AID 450). Particulars: U2OS GR-GFP nuclear translocation, laser cytometry, 2 h; series mostly up to 20.6 µM.
Consider `CC(C)(C)c1ccc(O)c(N)c1`, for which the Potency is more than 20.6 µM.
With `CCOC(=O)CSc1nc(-c2ccc3c(c2)OCO3)ccc1C#N` the figure was more than 20.6 µM; with `C=C(C)CSC1=C(C#N)C(c2ccsc2)CC(=O)N1` (centres undefined), more than 20.6 µM.
In the case of `COc1ccccc1N(Cc1cc2cccc(C)c2[nH]c1=O)C(=O)C(C)C` it was more than 20.6 µM; in that of `CCOC(=O)CCc1c(C)c(C#N)c2nc3ccccc3n2c1-n1ccnc1C`, more than 20.6 µM.
As for `CCn1cc(/C=N/O)c(C)n1`, the Potency is more than 20.6 µM.
In the case of `CCOC(=O)c1[nH]c2cc3c(cc2c1NC(=O)CN1CCC2(CC1)OCCO2)OCO3` it was more than 20.6 µM; in that of `Cc1c(C)n(C(=O)CSc2nccn2C)c2ccccc12`, more than 20.6 µM; in that of `COc1cccc(OC)c1C(=O)Nc1nc2ccc(S(C)(=O)=O)cc2s1`, more than 20.6 µM.
Regarding `COC(=O)CSCC(=O)Nc1cc2c(cc1C(C)=O)OCO2`, the Potency was more than 20.6 µM.
With `CC(=O)c1c(OCC(=O)O)ccc2c(C)cc(=O)oc12` the figure was more than 20.6 µM.
In the case of `CC(=O)[C@H]1[C@@H]2C(=O)N(c3cccc(Cl)c3)C(=O)[C@@H]2[C@H]2c3ccccc3C=CN21` it was more than 20.6 µM; in that of `Cc1cc(COc2ccccc2OCCN2CCN(C)CC2)no1`, more than 20.6 µM.
With `COc1cccc(N2C(=O)C(O)=C(C(C)=O)C2c2ccc(OC)c(OC)c2)c1` (centres undefined) the figure was more than 20.6 µM.
As to `CCCc1nnc(NC(=O)Nc2ccccc2OC)s1`, the Potency was more than 20.6 µM.
With `Cn1c(OCc2cccnc2)nc2c1c(=O)n(Cc1ccccc1)c(=O)n2C` the figure was more than 20.6 µM.
With `O=C1C2CC=C(Cl)CC2C(=O)N1CNc1ccccn1` (centres undefined) the figure was more than 20.6 µM.
With `COc1cc(C)nc(Oc2ccc(=O)[nH]n2)n1` the figure was more than 20.6 µM; with `CCOP(=O)(c1ccccc1)C1(C#N)CCCC1` (centres undefined), more than 20.6 µM; with `CC12CCC(=O)N1c1c(sc3nc(N4CCOCC4)c4c(c13)CCCC4)C(=O)N2` (centres undefined), more than 20.6 µM.
`CCCOc1ccc(C2NC(=O)NC2=O)cc1` (centres undefined): the Potency was more than 20.6 µM.
In the case of `CC(=O)Nc1cccc(NC(=O)CSc2nc(C)c(C)c(C)c2C#N)c1`, the Potency is more than 20.6 µM.
In the case of `Cn1c(O)c(C=Nc2ccc(Cc3ccncc3)cc2)c(=O)n(C)c1=O` it was more than 20.6 µM; in that of `COc1cc(C)nc(Nc2nc(C)c(C(C)=O)s2)n1`, more than 20.6 µM.
In the case of `CN(C)c1nc2sc3c(c2c(=O)n1C)CC(C)(C)OC3` it was more than 20.6 µM.
With `Cc1c(=O)n(OCc2c(F)cccc2F)c2ccccc2[n+]1[O-]` the figure was more than 20.6 µM.
As to `COc1ccccc1Cn1c2nc3ccccc3nc2c2c(=O)n(CC(C)C)cnc21`, the Potency was more than 20.6 µM.
With `COc1ccc(OC)c(C2C(C(=O)c3ccco3)=C(O)C(=O)N2CCCN2CCOCC2)c1` (centres undefined) the figure was more than 20.6 µM; with `Cc1cc(CCC(=O)O)c(C)cc1CCC(=O)O`, more than 20.6 µM; with `CCSc1nnc(NC(=O)C(C)(C(F)(F)F)C(F)(F)F)s1`, more than 20.6 µM.
In the case of `CCOC(=O)C(C#N)C(Cc1ccccc1)c1ccco1` (centres undefined) it was more than 20.6 µM; in that of `CCOCCn1c(SCc2c(F)cccc2Cl)nc2c1c(=O)[nH]c(=O)n2C`, more than 20.6 µM.
In the case of `Cn1cc(Cl)nc1C(O)c1ccccc1` (centres undefined), the Potency is more than 20.6 µM.
With `Cc1c(/C(O)=C2/C(=O)C(=O)N(CCCN3CCOCC3)C2c2ccncc2)cnn1-c1ccccc1` (centres undefined), the Potency was more than 20.6 µM.
With `Clc1ccc(-c2nn3c(-c4cccc(Cl)c4)nnc3s2)cc1` the figure was more than 20.6 µM; with `CCN(CC)CCCN1C(=O)C(O)=C(C(=O)c2ccc(C)o2)C1c1ccc(C)o1` (centres undefined), more than 20.6 µM.
As to `CCOC(=O)N1CCN(/C=C(\C#N)c2nc3ccccc3s2)CC1`, the Potency was more than 20.6 µM.
In the case of `CN(C)CCCN1C(=O)C(O)=C(C(=O)c2cc3ccccc3o2)C1c1ccccc1` (centres undefined) it was more than 20.6 µM; in that of `CCCCCCCC(=O)OCC(=O)[C@@]1(O)CC[C@H]2[C@@H]3CCC4=CC(=O)CC[C@]4(C)[C@H]3[C@@H](O)C[C@@]21C`, 0.00571 µM (active).
